BLM inh: qHTS Assay for Inhibitors of Bloom's syndrome helicase (BLM). RecQ-like DNA helicase BLM (Homo sapiens), P54132. recombinant BLM DNA unwinding, fluorescence dequenching. Potency, µM (doses to about 56.1 µM), hits mostly inhibitors. actives 0.2% (n = 350,000). AID 2528, 2010; further: nearly all actives have a fitted effect of over 35% in size
FEN1 inhibitor: qHTS Assay for the Inhibitors of Human Flap endonuclease 1 (FEN1); P39748; Recombinant FEN1 flap cleavage, fluorescence, 15 min; Potency, µM (titrated, usually from 114 µM), usual class: inhibitors; actives 0.35% (n = 390,000); AID 588795, 2011; further: nearly all actives have a fitted effect of over 65% in size
Target sequence (P39748 whole entry, looked up): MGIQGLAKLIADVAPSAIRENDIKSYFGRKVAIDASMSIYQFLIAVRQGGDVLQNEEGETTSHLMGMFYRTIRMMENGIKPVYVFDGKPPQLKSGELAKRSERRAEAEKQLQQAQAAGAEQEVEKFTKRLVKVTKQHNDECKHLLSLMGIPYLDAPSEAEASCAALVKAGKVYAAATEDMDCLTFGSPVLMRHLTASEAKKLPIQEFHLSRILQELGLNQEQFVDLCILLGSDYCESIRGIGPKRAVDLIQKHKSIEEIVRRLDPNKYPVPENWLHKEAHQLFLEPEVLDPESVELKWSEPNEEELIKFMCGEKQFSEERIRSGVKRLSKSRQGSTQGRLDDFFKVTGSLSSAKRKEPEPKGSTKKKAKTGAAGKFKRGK
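FEN1 at 10 nM, compound pretreatment for 15 min (room temperature), 50 nM final substrate to initiate; endpoint reads at 0 and 15 min; DMSO-only plates used as vehicle background.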
L3MBTL1 block: qHTS Assay for the Inhibitors of L3MBTL1; Lethal(3)malignant brain tumor-like protein 1 (Homo sapiens), Q9Y468; AlphaScreen L3MBTL1–H3K9me1 peptide binding; Potency, µM (series often up to 57.1 µM), usual class: inhibitors; actives 0.66% (n = 230,000); further: nearly all actives have a fitted effect of over 60% in size
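First, the protein-peptide complex forms for 30 min at room temperature (L3MBTL1 50 nM, biotinylated H3K9me1 peptide 75 nM). Next, compounds are pin-transferred and incubated 30 min. Finally, AlphaScreen beads are added and read after 30 min.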
RECQ1 inh: qHTS Assay for Inhibitors of RecQ-Like Dna Helicase 1 (RECQ1); actives 0.54% (n = 240,000); ATP-dependent DNA helicase Q1 (Homo sapiens), P46063; Potency, µM (top dose mostly 57.3 µM), most hits filed as inhibitors; RECQ1 DNA unwinding, red fluorescence kinetic read; AID 2549, 2010; further: nearly all actives have a fitted effect of over 30% in size
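RECQ1T1 50 nM; forked duplex (20 bp + 30-nt ss tails) 200 nM, ATP 2 mM final; pH 8.0, 2 mM MgCl2, 2.5 ug/ml poly(dI-dC); 15 min compound preincubation; discontinuous kinetic read over 2 h at RT.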
WRN inhibitor: qHTS for Inhibitors of WRN Helicase; Bifunctional 3'-5' exonuclease/ATP-dependent helicase WRN (Homo sapiens), Q14191; WRN helicase unwinding, fluorescent forked duplex, kinetic; Potency, µM (series often up to 114 µM), actives largely listed as inhibitors; actives 0.46% (n = 360,000); further: nearly all actives have a fitted effect of over 55% in size
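WRN at 20 nM final was preincubated with compound for 15 min at room temperature; reaction started with 100 nM forked duplex oligonucleotide carrying fluorophore and quencher plus 2 mM ATP (final). Unwinding followed kinetically by red fluorescence (ex 525/em 598 nm).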
Hits are given with their value; ! = a repeat was not active; [ ] = another dose, or the depositor's remark. Hits are enriched below; roughly 0.99% of the tested compounds scored in any of these assays. The call rests on the fitted dose curve; in most records, active means well fitted curve in the direction sought with a large enough effect; inconclusive means small, poorly fitted or top-dose-only effect, or another doubt; inactive means no such curve, though single readings can be large; an effect the other way counts as inactive or inconclusive.

How did O=C1/C(=C\c2ccc(-c3ccccc3Cl)o2)SC(=S)N1CC1CCCO1 (centres undefined) do in these assays?
BLM inh: inactive; FEN1 inhibitor: inactive; L3MBTL1 block: inactive; RECQ1 inh: inactive; WRN inhibitor: inactive

Results for NC(=O)c1cc[n+](CC2=C(C(=O)O)N3C(=O)[C@@H](NC(=O)[C@@H](c4ccccc4)S(=O)(=O)[O-])[C@H]3SC2)cc1 ?
FEN1 inhibitor: 40µM; RECQ1 inh: inactive

Results for CC(C)(C)OC(=O)NCCCCCNC(=O)c1[nH]cnc1C(=O)NC1CCN(C(=O)OC(C)(C)C)CC1 ?
FEN1 inhibitor: inactive; L3MBTL1 block: inactive; WRN inhibitor: inactive

How did COc1cccc(OC(C)c2ccnc3nc(/N=C/N(C)C)nn23)c1 (centres undefined) do in these assays?
BLM inh: inactive; FEN1 inhibitor: inactive; L3MBTL1 block: inactive; RECQ1 inh: inactive; WRN inhibitor: inactive

What do the screens show for `Oc1ccccc1C1C=C(c2ccc3c(c2)OCO3)NC(c2cccc(Cl)c2)N1` (centres undefined)?
FEN1 inhibitor: inactive

How did O=C(Nc1cccc(S(=O)(=O)Nc2ccccc2F)c1)c1ccc2ccccc2n1 do in these assays?
BLM inh: inactive; FEN1 inhibitor: inconclusive; L3MBTL1 block: inactive; RECQ1 inh: inactive; WRN inhibitor: inactive

How did CN(C)c1ccc(/C=C/c2cc[n+]([O-])c3ccccc23)cc1 do in these assays?
FEN1 inhibitor: inactive

How did COc1ccc(-c2cnc3c(NC(C)=O)cc(-c4cccc(C(=O)NCCN(C)C)c4)cn23)cc1OC do in these assays?
WRN inhibitor: 25µM

How did O=C(O)c1ccc(N/N=C/c2ccc(-c3cc(Cl)ccc3Cl)o2)cc1 do in these assays?
BLM inh: inactive; FEN1 inhibitor: 79.4µM; RECQ1 inh: inactive; WRN inhibitor: inactive

How did CNC1=C(Br)C(=O)c2ccncc2C1=O do in these assays?
BLM inh: 14µM; RECQ1 inh: inactive

Results for Cc1ccccc1NC(=O)CN1C(=O)S/C(=C\c2ccc(-c3cccc(C(=O)O)c3C)o2)C1=O ?
BLM inh: inactive; FEN1 inhibitor: inactive; L3MBTL1 block: inactive; RECQ1 inh: inactive; WRN inhibitor: inactive

How did Cc1ccccc1NS(=O)(=O)c1cc(S(C)(=O)=O)ccc1C do in these assays?
BLM inh: inactive; FEN1 inhibitor: inactive; L3MBTL1 block: inactive; RECQ1 inh: inactive; WRN inhibitor: inactive

What do the screens show for `CC1C/C(=C/c2ccco2)C(=O)/C(=C/c2ccco2)C1` (centres undefined)?
BLM inh: inactive; L3MBTL1 block: 3.16µM; RECQ1 inh: inactive

How did Oc1ccc(/C=N/Nc2ccnc3cc(Cl)ccc23)cc1O do in these assays?
BLM inh: 28.2µM; FEN1 inhibitor: inconclusive; RECQ1 inh: inactive; WRN inhibitor: inconclusive

How did O=C(CSc1nnc(SCc2ccccc2)s1)N/N=C/C=C/c1ccco1 do in these assays?
BLM inh: 25µM; FEN1 inhibitor: inconclusive; L3MBTL1 block: 28µM; RECQ1 inh: 22µM; WRN inhibitor: 40µM

What do the screens show for `COC(=O)C1=C(C)N(Cc2ccc(C)cc2)C(=O)/C1=C\c1ccc(O)c(OC)c1`?
BLM inh: inactive; FEN1 inhibitor: inactive; L3MBTL1 block: inactive; RECQ1 inh: inactive; WRN inhibitor: inactive

Results for C#CCOCCOCCOCCNc1nc(N2CCN(C(=O)[C@H](Cc3ccc(O)cc3)n3cc(CCO)nn3)CC2)nc(N2CCN(C(=O)[C@H](Cc3ccc(O)cc3)n3cc(CCO)nn3)CC2)n1 ?
BLM inh: inactive; L3MBTL1 block: inactive; RECQ1 inh: 31.6µM

What do the screens show for `Nc1nonc1C(=O)NCCNCc1ccccc1OCc1ccc(F)cc1`?
BLM inh: inactive; FEN1 inhibitor: inactive; L3MBTL1 block: inactive; RECQ1 inh: inactive; WRN inhibitor: inactive

Results for COc1ccc(NC(=O)CC(CC(=O)O)c2cc(OC)c(OC)c(OC)c2)cc1 (centres undefined) ?
BLM inh: inactive; FEN1 inhibitor: inactive; L3MBTL1 block: inactive; RECQ1 inh: inactive; WRN inhibitor: inactive

What do the screens show for `O=C(N/N=C/c1ccc([N+](=O)[O-])o1)c1sc2ccccc2c1Cl`?
BLM inh: inactive; FEN1 inhibitor: 39.8µM; RECQ1 inh: inactive; WRN inhibitor: inactive

How did COc1ccc(-c2nn(-c3ccccc3)cc2/C=C2/SC(=S)N(CCC(=O)O)C2=O)cc1 do in these assays?
BLM inh: inactive; FEN1 inhibitor: 79.4µM; WRN inhibitor: 50.1µM

How did CCn1c(SCC(=O)Nc2ccc3c(c2)c2ccccc2n3CC)nnc1-c1ccco1 do in these assays?
BLM inh: inactive; FEN1 inhibitor: 50.1µM; L3MBTL1 block: inactive; RECQ1 inh: inactive; WRN inhibitor: inactive

How did COc1ccc(-c2nc3ccc(C(=O)NCC(OC)OC)cc3nc2-c2ccc(OC)cc2)cc1 do in these assays?
BLM inh: inactive; FEN1 inhibitor: inactive; RECQ1 inh: 22.4µM; WRN inhibitor: inactive

What do the screens show for `COC(=O)c1ccc2c(c1)C(C)(C)C(/C=C/c1ccccc1O)=[N+]2C`?
BLM inh: inactive; FEN1 inhibitor: 50.1µM; L3MBTL1 block: inactive; RECQ1 inh: inactive; WRN inhibitor: 56.2µM

What do the screens show for `CCOC(=O)C1=C(O)/C(=C\c2ccc(CNC(=O)C(=O)Nc3ccccc3)o2)N=C1C`?
BLM inh: 35µM; FEN1 inhibitor: inactive; RECQ1 inh: inactive; WRN inhibitor: inconclusive

What do the screens show for `Cc1cccc(NC(=O)CSc2nc(N)cc(N)n2)c1`?
BLM inh: inactive; FEN1 inhibitor: inactive; L3MBTL1 block: inactive; RECQ1 inh: inactive; WRN inhibitor: inactive

What do the screens show for `CCCCCC#CCC#CCC#CCC#CCCCC(=O)O`?
BLM inh: 12.6µM!; L3MBTL1 block: inconclusive; RECQ1 inh: 1.12µM!

Results for COc1ccc(/C=N/Nc2cc(C)nc3c(C)cccc23)cc1 ?
BLM inh: inactive; FEN1 inhibitor: 17.8µM; L3MBTL1 block: inactive; WRN inhibitor: inconclusive

How did COc1cc(C2Nc3cccc4cccc(c34)N2)ccc1OC(C)=O do in these assays?
BLM inh: inactive; FEN1 inhibitor: 40µM; L3MBTL1 block: inconclusive; RECQ1 inh: inactive; WRN inhibitor: inactive

What do the screens show for `O=C(/C=C/c1ccc(O)c(O)c1)OC(Cc1ccc(O)c(O)c1)C(=O)O` (centres undefined)?
BLM inh: inactive; FEN1 inhibitor: inconclusive; RECQ1 inh: 13µM!; WRN inhibitor: inactive[11.6 µM]

How did CCCCCCCCCCCC1=C(O)C(=O)C=C(O)C1=O do in these assays?
BLM inh: inactive; FEN1 inhibitor: inconclusive; RECQ1 inh: inactive; WRN inhibitor: inactive

What do the screens show for `CCCn1nc2cc(C(=O)NCCCCc3ccccc3)ccc2c1OCC`?
BLM inh: inactive; FEN1 inhibitor: inactive; L3MBTL1 block: inactive; RECQ1 inh: inactive; WRN inhibitor: inactive

Assay outcomes from PubChem BioAssay.
